Most compounds without a hit are left out; they make up all but 8.1% or so of the library.
ClpP mod: qHTS Assay for Activators of ClpP. purified B. subtilis ClpP, FRET peptide cleavage, 20 min. Potency, µM (doses to about 57.5 µM). actives 1.9% (n = 340,000). AID 651965, 2013; active means well fitted falling curve with a large enough effect; inconclusive means small, poorly fitted or top-dose-only effect; inactive means no such curve, though single readings can be large or run the other way; further: the source files actives as falling curves though it sought activators and does not explain the sign; nearly all actives have a fitted effect of over 65% in size
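Purified B. subtilis ClpP, 10 microg/mL final in Tris/HCl pH8 with KCl, BSA, glycerol and Tween-20, cleaved an Abz/nitrotyrosine-quenched decapeptide. Fluorescence (ex 320, em 430) was read at 0 and 20 min at room temperature. Delta was normalized to 5.8 microM ADEP and DMSO/no-enzyme controls.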
PINK1 expr mod: A Quantitative High throughput Screen to Identify Chemical Modulators of PINK1 Expression; PINK1 immunofluorescence, high-content cytometry, 24 h; actives 0.2% (n = 410,000); Potency, µM (highest dose often 76.6 µM), most hits filed as activators; AID 624263, 2012; active means well fitted activation curve with a large enough effect; inconclusive means small, poorly fitted or top-dose-only effect; cell line not stated here; further: nearly all actives have a fitted effect of over 65% in size
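Cells are seeded, rested 12 hours, then given compound at five concentrations or DMSO for 24 hours. After fixation, blocking and antibody staining, PINK1 amount and mitochondrial localization are scored; CCCP serves as control.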
RORg inh: qHTS for inhibitors of ROR gamma transcriptional activity; Nuclear receptor ROR-gamma (Mus musculus), P51450; Drosophila S2 Gal4-RORgamma UAS-luciferase reporter, 20 h; Potency, µM (titrated, usually from 53.6 µM), hits mostly inhibitors; actives 5.4% (n = 310,000); AID 2551, 2010; further: nearly all actives have a fitted effect of over 60% in size
Target sequence (P51450 whole entry, looked up, the tested form may be a part): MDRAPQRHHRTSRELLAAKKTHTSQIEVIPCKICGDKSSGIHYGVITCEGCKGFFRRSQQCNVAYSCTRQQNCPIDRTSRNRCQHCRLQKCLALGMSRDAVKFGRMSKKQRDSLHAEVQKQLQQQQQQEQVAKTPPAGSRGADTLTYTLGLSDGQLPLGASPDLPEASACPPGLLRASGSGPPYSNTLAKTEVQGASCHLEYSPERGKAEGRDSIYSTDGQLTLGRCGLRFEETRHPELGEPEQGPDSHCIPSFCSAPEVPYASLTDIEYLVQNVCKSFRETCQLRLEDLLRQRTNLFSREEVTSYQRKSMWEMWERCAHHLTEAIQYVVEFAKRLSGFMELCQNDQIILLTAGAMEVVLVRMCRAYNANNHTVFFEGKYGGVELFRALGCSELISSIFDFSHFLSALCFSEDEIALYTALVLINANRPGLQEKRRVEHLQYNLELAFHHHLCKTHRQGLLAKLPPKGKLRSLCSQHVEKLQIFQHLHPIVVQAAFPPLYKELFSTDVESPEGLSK
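In this cell-based reporter format, copper sulfate (700 uM final) drives Gal4–ROR gamma fusion expression from a metallothionein promoter in Drosophila Schneider cells; compounds preincubated 1 hr, reporter read after 20 hr at ambient temperature.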
Sfp PPTase inh: qHTS Assay for Inhibitors of Bacillus subtilis Sfp phosphopantetheinyl transferase (PPTase). 4'-phosphopantetheinyl transferase ffp (Bacillus subtilis), Q9F4F7. Biochemical Sfp PPTase activity, qHTS. Potency, µM, most hits filed as inhibitors. actives 3.5% (n = 310,000);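 further: the enzyme is Sfp with the accession as filed and its product quenches rhodamine fluorescence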
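Reaction rates are the 30-min fluorescence difference (ex 525, em 598 nm) in wells containing 15 nM Sfp, 5 uM rhodamine-CoA and 12.5 uM BHQ-2-YbbR at pH 7.6 with 10 mM MgCl2.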
Epigenetic reg: Quantitative High-Throughput Screen for Regulators of Epigenetic Control; murine LDR cells, GFP reporter derepression, 30 h; Potency, µM (doses to about 53.9 µM), usual class: activators; actives 0.2% (n = 280,000); further: nearly all actives have a fitted effect of over 60% in size
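Murine LDR cells carrying a silenced, genomically integrated CMV-driven GFP reporter were exposed to compound for 30 hours at 37 C. After PBS washes, GFP-positive cells (20–120 um objects) were counted by laser-scanning microplate cytometry.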
VP16 counter: VP16 counterscreen qHTS for inhibitors of ROR gamma transcriptional activity; Drosophila S2 Gal4-VP16 UAS-luciferase, luminescence, 20 h; Potency, µM (top dose mostly 53.6 µM), usual class: inhibitors; actives 3.5% (n = 310,000); AID 2546, 2010;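 further: Gal4-VP16 expression switched on by copper sulfate through the metallothionein promoter; nearly all actives have a fitted effect of over 50% in size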
Large screens that a line does not name were inactive. Unless noted, the call rests on the fitted dose curve; in most records, active means well fitted curve in the direction sought with a large enough effect; inconclusive means small, poorly fitted or top-dose-only effect, or another doubt; inactive means no such curve, though single readings can be large; an effect the other way counts as inactive or inconclusive.

CSc1nnc(N2C(=O)C(O)=C(C(=O)c3ccco3)C2c2ccccc2)s1 (stereo unspecified)	none (no result: Epigenetic reg)
CCCCN(CCCC)CCNC(=O)c1cn(C)c2ccc(S(=O)(=O)N3CCOCC3)cc2c1=O	none (no result: RORg inh, Sfp PPTase inh, VP16 counter)
CCn1c(-c2cccn(Cc3ccc(Cl)cc3Cl)c2=O)n[nH]c1=S	RORg inh 10µM (no result: ClpP mod)
Oc1cccc(/C=N/N2CCCCC2)c1O	none (no result: Epigenetic reg)
COc1ccc(C2=CC(c3ccc(C)cc3)n3nnnc3N2)cc1 (stereo unspecified)	ClpP mod 25µM, Sfp PPTase inh inconclusive
COc1ccc(-c2noc(CN(C(=O)c3ccc(C)cc3C)C(C)C)n2)cc1	none (no result: RORg inh, Sfp PPTase inh, VP16 counter)
COCc1c(C(=O)N2CCC(N(C)C)C2)cnn1-c1ncc2c(n1)-c1ccccc1CCC2 (stereo unspecified)	none (no result: ClpP mod, RORg inh, Sfp PPTase inh, Epigenetic reg, VP16 counter)
COCCN(C(=O)COC(=O)/C=C/c1cccc(OC)c1)c1c(N)n(CC(C)C)c(=O)[nH]c1=O	ClpP mod 32µM (no result: RORg inh, Sfp PPTase inh, Epigenetic reg, VP16 counter)
Brc1ccc(CSc2nnc(-c3ccccn3)n2Cc2ccco2)cc1	RORg inh inconclusive, VP16 counter inconclusive
Cn1c(=O)c2sccc2n2c(CCC(=O)N3CCN(c4ccc(F)cc4)CC3)nnc12	none (no result: ClpP mod, PINK1 expr mod, RORg inh, Sfp PPTase inh, VP16 counter)
CCN1CCc2c(sc(NC(=S)NC(=O)c3ccccc3)c2C#N)C1	Sfp PPTase inh 56µM
O=[N+]([O-])c1ccc(C2CC(c3ccccc3)=Nc3ccccc3S2)cc1 (stereo unspecified)	Sfp PPTase inh 10µM, VP16 counter inconclusive
O=C(Nc1nc2ccccc2[nH]1)c1cccc([N+](=O)[O-])c1	RORg inh 0.89µM, VP16 counter inconclusive (no result: ClpP mod)
Cc1cccc(N2CCN(CC(=O)Nc3nccs3)CC2)c1C	RORg inh 10µM
CCOC(=O)C1CCN(S(=O)(=O)c2ccc(C(C)=O)cc2)CC1	PINK1 expr mod 11µM
Cc1ccc(S(=O)(=O)N(CC(=O)Nc2ccc(Cl)c([N+](=O)[O-])c2)C2CCCCC2)cc1	ClpP mod 28µM, VP16 counter inconclusive
COc1c(N2CCN(C(=S)Nc3ccccc3)C(C)C2)c(F)cc2c(=O)c(C(=O)O)cn(C3CC3)c12 (stereo unspecified)	none (no result: ClpP mod, PINK1 expr mod)
COc1ccc(Br)cc1CNC(=O)c1ccc(-n2c(C)cc3c2CCC(C)C3)cc1 (stereo unspecified)	none (no result: RORg inh, Sfp PPTase inh, VP16 counter)
O=C(N/N=C/C=C/c1ccccc1[N+](=O)[O-])c1cc(-c2cccnc2)nc2ccccc12	RORg inh 7.1µM, VP16 counter 5.6µM
O=C(CCS(=O)(=O)c1nc(-c2ccc3c(c2)OCO3)cc(C(F)(F)F)n1)Nc1ccc(F)c(Cl)c1	none (no result: RORg inh, Sfp PPTase inh, VP16 counter)
S=c1[nH]nc(CCSCc2ccccc2)n1-c1ccccc1	RORg inh 2.8µM
COc1cccc(N2CCN(C(=O)CN3CCSc4ccc(S(=O)(=O)N(C)C)cc43)CC2)c1	none (no result: RORg inh, Sfp PPTase inh, VP16 counter)
COc1cc(NC(=O)CC(C)S(=O)(=O)c2cc3c4c(c2)CCN4C(=O)CC3)cc(OC)c1 (stereo unspecified)	none (no result: RORg inh, Sfp PPTase inh, VP16 counter)
FC(F)(F)c1nc(NCc2ccccc2)c2nnn(Cc3ccccc3)c2n1	RORg inh 8.9µM (no result: Epigenetic reg)
CC1(C)CC2CC(C)(CN2C(=S)Nc2ccccc2)C1 (stereo unspecified)	RORg inh inconclusive
Cc1ccc(NCc2n[nH]c(=S)n2Cc2ccccc2)cc1Cl	RORg inh 4µM, VP16 counter inconclusive
CCOc1nc(-c2ccc(C)cc2)ccc1-c1noc(COC)n1	ClpP mod 32µM
CC(=O)c1cn(CC(=O)Nc2c(C)cccc2C)c2ccccc12	VP16 counter 7.1µM
NC1=NCC(O)=C1c1nc2ccccc2[nH]1	RORg inh 11µM
O=C(Nc1cccc(-c2nc3cc(Cl)ccc3o2)c1)C1CCCO1 (stereo unspecified)	RORg inh inconclusive
Cc1ccc2cc(CN(Cc3ccc4c(c3)OCO4)Cc3nnnn3Cc3ccco3)c(=O)[nH]c2c1	Sfp PPTase inh 25µM
